# PubChem BioAssay (NCATS)
# Values joined by “and” are separate entries in the source; they are usually repeats but may differ in a detail not shown here. Equal entries are not always repeated. Inconclusive results are not listed. Where a call stands in place of a potency, no number is given. A number with no mark means an inactive call. Active and inactive are the calls of the source. Calls follow the shape of the dose curve; as a rule, active = well fitted curve in the direction sought with a large enough effect; inconclusive = small, poorly fitted or top-dose-only effect, or another doubt; inactive = no such curve, though single readings can be large; an effect the other way counts as inactive or inconclusive.
# Legend:
# [1] = target: Cellular tumor antigen p53 (Homo sapiens) (UniProt P04637); experiment: Primary qHTS for small molecule compounds that upregulate eGFP-tagged delta133p53alpha (in N-terminal) cells. (AID 2060322); settings: NCI-H358 eGFP-delta133p53alpha fluorescence, 24 h; activation: stronger effect = higher value; also: nearly all actives have a fitted effect of over 75% in size; also: potency is read from the fitted curve at half-maximal effect; as to activation: series mostly up to about 56 µM
# Method in brief: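 NCI-H358 cells pre-induced 24 h with 10 ng/ml doxycycline to express N-terminal eGFP-delta133p53alpha, then dosed 24 h at 37C without doxycycline; fixed, Hoechst-stained, GFP intensity by laser scanning cytometry, normalized to DMSO (0%) and 57.5 uM 5-azacytidine (100%).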
# [2] = target: Aldehyde dehydrogenase, mitochondrial (Homo sapiens) (UniProt P05091); experiment: qHTS for Inhibitors of the Aldehyde Dehydrogenase Family (ALDH2) Primary screen (AID 2061308); also: nearly all actives have a fitted effect of over 55% in size
# [3] = target: Retinaldehyde dehydrogenase 3 (Homo sapiens) (UniProt P47895); experiment: qHTS for Inhibitors of the Aldehyde Dehydrogenase Family (ALDH1A3) Validation screen (AID 2061312); also: nearly all actives have a fitted effect of over 45% in size
# [4] = target: Retinaldehyde dehydrogenase 3 (Homo sapiens) (UniProt P47895); experiment: qHTS for Inhibitors of the Aldehyde Dehydrogenase Family (ALDH1A3) Primary screen (AID 2061315)
# [5] = BET inhibitor-based combinations targeting novel dependencies in MECOM-rearranged (r) AML: SET-2 cell line (AID 2202231); settings: SET-2 AML cells viability, CellTiter-Glo luminescence, 48 h; viability: stronger effect = lower value, concentration not given here; also: nearly all actives have a fitted effect of over 35% in size; also: potency is read from the fitted curve at half-maximal effect
# Method in brief: (§1)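 500 cells/well; 11-pt dose curve; 48 h, standard incubator; CellTiter-Glo luminescence after 15 min RT; DMSO/empty-well normalization; AUC plus Z-AUC (mean-centered within each line).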
# [6] = BET inhibitor-based combinations targeting novel dependencies in MECOM-rearranged (r) AML: OCI-AML3 cell line (AID 2202232); settings: Potency: OCI-AML3 viability; also: nearly all actives have a fitted effect of over 35% in size; also: potency is read from the fitted curve at half-maximal effect
# Method in brief: as §1
# [7] = BET inhibitor-based combinations targeting novel dependencies in MECOM-rearranged (r) AML: MV-4-11 cell line (AID 2202233); also: nearly all actives have a fitted effect of over 45% in size; also: potency is read from the fitted curve at half-maximal effect
# Method in brief: (§2)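 Cells were plated at 500 per well and exposed to each drug across an 11-point dose range for 48 hr at standard incubator conditions. Viability was read by CellTiter-Glo luminescence, and activity was expressed as AUC and per-cell-line Z-transformed AUC.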
# [8] = BET inhibitor-based combinations targeting novel dependencies in MECOM-rearranged (r) AML: HNT-34 cell line (AID 2202234); also: nearly all actives have a fitted effect of over 35% in size; also: potency is read from the fitted curve at half-maximal effect
# Method in brief: as §2
# [9] = BET inhibitor-based combinations targeting novel dependencies in MECOM-rearranged (r) AML: UCSD-AML1 cell line (AID 2202235); also: nearly all actives have a fitted effect of over 40% in size; also: potency is read from the fitted curve at half-maximal effect
# Method in brief: as §2
# [10] = BET inhibitor-based combinations targeting novel dependencies in MECOM-rearranged (r) AML: AML-191 cell line (AID 2202236; also: nearly all actives have a fitted effect of over 35% in size; also: potency is read from the fitted curve at half-maximal effect)
# Method in brief: as §1
# [11] = BET inhibitor-based combinations targeting novel dependencies in MECOM-rearranged (r) AML: AML-194 cell line (AID 2202237; also: nearly all actives have a fitted effect of over 40% in size; also: potency is read from the fitted curve at half-maximal effect)
# Method in brief: as §1
# Cellular tumor antigen p53 (Homo sapiens), sequence (P04637 whole entry, looked up): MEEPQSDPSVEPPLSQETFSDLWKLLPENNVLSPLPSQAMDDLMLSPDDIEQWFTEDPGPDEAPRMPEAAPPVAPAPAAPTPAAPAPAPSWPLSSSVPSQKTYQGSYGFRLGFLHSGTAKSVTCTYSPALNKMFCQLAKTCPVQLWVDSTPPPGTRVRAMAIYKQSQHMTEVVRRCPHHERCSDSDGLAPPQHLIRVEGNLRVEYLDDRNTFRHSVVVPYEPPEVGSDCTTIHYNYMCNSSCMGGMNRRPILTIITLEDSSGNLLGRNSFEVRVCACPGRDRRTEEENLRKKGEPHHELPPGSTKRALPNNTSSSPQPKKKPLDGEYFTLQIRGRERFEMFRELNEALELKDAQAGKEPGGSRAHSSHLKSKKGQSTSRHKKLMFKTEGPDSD
SMILES,activation [1],Potency [2],Potency [3],Potency [4],Potency [1],viability [5],Potency [6],Potency [7],Potency [8],Potency [9],Potency [10],Potency [11],Potency [5],"activity change, negative = inhibition [2]","activity change, negative = inhibition [3]","activity change, negative = inhibition [4]"
COc1ccc(NC(=O)c2ccc(C(=N)N(C)C)cc2)c(C(=O)Nc2ccc(Cl)cn2)c1,-8.59%,inactive,inactive,inactive,,,,,,,,,,,,
CN(C)CCC(CSc1ccccc1)Nc1ccc(S(=O)(=O)NC(=O)c2ccc(N3CCN(Cc4ccccc4-c4ccc(Cl)cc4)CC3)cc2)cc1[N+](=O)[O-] (stereo not drawn),,inactive,inactive,inactive,16.9 µM (active),,,,,,,,,,,
NC(=O)c1ccc(F)c2c1C[C@@H](N(C1CCC1)C1CCC1)CO2,-11.5%,inactive,inactive,inactive,,,,,,,,,,,,
Clc1cccc(-n2nnnc2NCc2ccccc2Oc2ccccn2)c1Cl,-7.52% and 10.5%,inactive,inactive,inactive,,103%,inactive,inactive,inactive,inactive,inactive,inactive,,,,
O=C(c1ccc(NS(=O)(=O)c2cccc3cccnc23)cc1)N1CCN(CC2CC2)CC1,-3.34%,inactive,inactive,inactive,,115%,inactive,inactive,inactive,inactive,inactive,inactive,,,,
COc1cc(CCc2cc(NC(=O)c3ccc(N4C[C@@H](C)N[C@@H](C)C4)cc3)n[nH]2)cc(OC)c1,1.33% and -3.34%,inactive,inactive,inactive,,,18600 nM (active),2090 nM (active),7420 nM (active),7420 nM (active),16600 nM (active),14800 nM (active),20900 nM (active),,,
CC(=O)c1cnc2ccc(-c3cc(Cl)c(O)c(Cl)c3)nc2c1NC1CCC(CN(C)C)CC1 (stereo not drawn),,,,,153 nM (active) and 195 nM (active),,121 nM (active),17.1 nM (active),48.1 nM (active),27 nM (active),48.1 nM (active),60.5 nM (active),60.5 nM (active),21.4% [at 11.2 µM],24.3% [at 20.1 µM],9.88% [at 11.2 µM]
CCC(C)(Oc1ccc(C2(c3ccc(OC(C)(CC)C(=O)O)cc3)CCCCC2)cc1)C(=O)O (stereo not drawn),-25.7% and 13.4%,inactive,inactive,inactive,,114%,inactive,inactive,inactive,inactive,inactive,inactive,,,,
COC(=O)Nc1nc2ccc(C(=O)c3ccc(F)cc3)cc2[nH]1,8.15% and 21.5%,inactive,inactive,inactive,,,590 nM (active),742 nM (active),,468 nM (active),332 nM (active),,833 nM (active),,,
COc1ccc2nc3n[nH]c(C)c3c(NCCOCCO)c2c1,6.21%,inactive,inactive,inactive,,97%,inactive,inactive,inactive,inactive,inactive,inactive,,,,
CCOc1cc2c(c(F)c1OCC)C(=N)N(CC(=O)c1cc(N3CCOCC3)c(OC)c(C(C)(C)C)c1)C2,-9.71%,inactive,inactive,inactive,,,16600 nM (active),8330 nM (active),8330 nM (active),,16600 nM (active),10500 nM (active),16600 nM (active),,,
CC(C)CNc1ccnc(NCc2csc(-c3ccccc3)n2)n1,18.4% and 19.6%,inactive,inactive,inactive,,,8330 nM (active),8330 nM (active),5900 nM (active),5250 nM (active),16600 nM (active),16600 nM (active),11800 nM (active),,,
Cc1c(F)cc(C(=O)NC2CC2)cc1-c1ccc(C(=O)NCC(C)(C)C)cn1,2.86%,inactive,inactive,inactive,,92.7%,inactive,inactive,inactive,inactive,inactive,inactive,,,,
CNC(=O)c1cccc(-c2ccc3c(N4CCOC[C@@H]4C)nc(N4CCOC[C@@H]4C)nc3n2)c1,20%,inactive,inactive,inactive,,,263 nM (active),372 nM (active),,66.1 nM (active),,,590 nM (active),,,
C[C@@]1(c2cc(-c3cncnc3)c(F)cc2F)CCSC(N)=N1,19.2% and -1.91%,inactive,inactive,inactive,,111%,inactive,inactive,inactive,inactive,inactive,inactive,,,,
CC[C@@H](C)Nc1cc(C(=O)NC2CC3CC[C@@H](C2)N3c2ccc(C(=O)C3CC3)cn2)c(C)cc1C(N)=O (stereo partly drawn),20.5%,inactive,inactive,inactive,,,66.1 nM (active),41.7 nM (active),105 nM (active),132 nM (active),118 nM (active),105 nM (active),132 nM (active),,,

SMILES,activation [1],Potency [2],Potency [3],Potency [4],Potency [1],viability [5],Potency [6],Potency [7],Potency [8],Potency [9],Potency [10],Potency [11],Potency [5],"activity change, negative = inhibition [2]","activity change, negative = inhibition [3]","activity change, negative = inhibition [4]"
CCN(CC)CCNC(=O)c1ccc2nc(-c3ccccc3)c(-c3ccc(CN4CCC(n5c(=O)[nH]c6ccccc65)CC4)cc3)nc2c1,,inactive,inactive,inactive,4.32 µM (active) and 8.49 µM (active),,8330 nM (active),6610 nM (active),8330 nM (active),,9340 nM (active),7420 nM (active),8330 nM (active),,,
O=C(O)CC1CCC(c2ccc(-c3ccc(Nc4ccc(C(F)(F)F)nc4)cn3)cc2)CC1 (stereo not drawn),-9.55%,inactive,inactive,inactive,,114%,inactive,inactive,,inactive,inactive,inactive,,,,
Cc1cccc(-c2nn3c(c2-c2ccnc4ccc(C(N)=O)cc24)CCC3)n1,-7.16%,inactive,inactive,inactive,,108%,inactive,inactive,inactive,inactive,inactive,inactive,,,,
CC[C@@]1(O)C(=O)OCc2c1cc1n(c2=O)Cc2cc3cc(O)ccc3nc2-1,,inactive,inactive,inactive,1.51 µM (active) and 19.3 µM (active),,14.8 nM (active),6.6 nM (active),7.4 nM (active),13.2 nM (active),13.2 nM (active),20.9 nM (active),33.2 nM (active),,,
CC(C)(OCc1nn(Cc2ccccc2)c2ccccc12)C(=O)O,-10.7% and 1.91%,inactive,inactive,inactive,,104%,inactive,inactive,inactive,inactive,inactive,inactive,,,,
COc1cc2c(cc1OC)CN(CCc1ccc(NC(=O)c3cccc4c(=O)c5cccc(OC)c5[nH]c34)cc1)CC2,-17.9%,inactive,inactive,inactive,,111%,inactive,inactive,inactive,,inactive,inactive,,,,
CC(C)(C)c1cc(C(=O)O)c(NC(=O)Nc2ccc3[nH]ncc3c2)s1,7.87% and -13.8%,inactive,inactive,inactive,,118%,inactive,18600 nM (active),inactive,inactive,inactive,inactive,,,,
C[C@H]1CN(C[C@H](Cc2ccccc2)C(=O)NCC(=O)O)CC[C@@]1(C)c1cccc(O)c1,7.64%,inactive,inactive,inactive,,120%,inactive,inactive,inactive,inactive,inactive,inactive,,,,
CC(C)C[C@H](NC(=O)[C@H](Cc1ccccc1)NC(=O)c1cnccn1)B(O)O,,inactive,inactive,inactive,968 nM (active) and 379 nM (active),,10.5 nM (active),13.2 nM (active),,18.6 nM (active),18.6 nM (active),20.9 nM (active),16.6 nM (active),,,
Nc1nc(F)nc2c1ncn2[C@@H]1O[C@H](CO)[C@@H](O)[C@@H]1O,-5.02% and -9.07%,inactive,inactive,inactive,,,10500 nM (active),9340 nM (active),14800 nM (active),1050 nM (active),2950 nM (active),3720 nM (active),14800 nM (active),,,
NS(=O)(=O)OC[C@@H]1C[C@@H](n2ccc3c(N[C@H]4CCc5ccccc54)ncnc32)C[C@@H]1O,-7.64% and -2.39%,inactive,inactive,inactive,,,372 nM (active),209 nM (active),,590 nM (active),934 nM (active),934 nM (active),525 nM (active),,,
CN(C)C1CCN(C(=O)c2ccc(NC(=O)Nc3ccc(-c4nc(N5CCOCC5)nc(N5CCOCC5)n4)cc3)cc2)CC1,-0.955%,inactive,inactive,inactive,,,166 nM (active),118 nM (active),118 nM (active),263 nM (active),,1480 nM (active),4680 nM (active),,,
Cc1cc2c(s1)Nc1ccccc1N=C2N1CCN(C)CC1,-5.86% and 20.9% and -11.5%,inactive,inactive,inactive,,111%,inactive,inactive,inactive,inactive,inactive,inactive,,,,
OC[C@H]1O[C@@H](Oc2cc(O)cc(/C=C/c3ccc(O)cc3)c2)[C@H](O)[C@@H](O)[C@@H]1O,-6.21%,inactive,inactive,inactive,,115%,inactive,inactive,inactive,inactive,inactive,inactive,,,,
O=C(COCC(=O)N1CCN(C(c2ccccc2)c2ccccc2)CC1)Nc1ccc(Cl)cc1C(=O)O,-25.3%,inactive,inactive,inactive,,119%,inactive,inactive,inactive,inactive,inactive,inactive,,,,
